# Avidin bead fluor = green autofluorescence of compounds with avidin beads – biophysical, 488/530 nm, flow cytometry, artefact control, profiling panel; compound fluorescence 488/530 nm; stronger effect = higher value; fluorescence (KMESF) at 10 µM; hit rate 0.38% among 220,000; AID 1775, 2009; in the data active means fluorescence above about 47
# GSH fluor = compound fluorescence on glutathione beads, profiling panel, artefact control, biophysical, 488/530 nm, flow cytometry; GSH beads flow cytometry, compound fluorescence 488/530 nm; stronger effect = higher value; fluorescence (KMESF) at 10 µM; hit rate 0.25% among 190,000; AID 1776, 2009; in the data active means fluorescence above about 89;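 further: glutathione beads carrying GST-tagged Bcl family fusion proteins plus one bare bead set; values are compound well signal with DMSO vehicle wells as background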
# RGS16-Gao = modulators of RGS16 binding to Galphao, primary screen, biochemical, human proteins, multiplexed bead flow cytometry | Regulator of G-protein signaling 16 (Homo sapiens) + Guanine nucleotide-binding protein … | bead-based flow cytometry RGS16-Galphao binding, fluorescence; actives lie on both sides | binding response (% of control), % at 10 µM | hit rate 0.38% among 220,000;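 further: Galphao activated by GDP with aluminum fluoride before binding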
# Target sequence (O15492 whole entry, looked up): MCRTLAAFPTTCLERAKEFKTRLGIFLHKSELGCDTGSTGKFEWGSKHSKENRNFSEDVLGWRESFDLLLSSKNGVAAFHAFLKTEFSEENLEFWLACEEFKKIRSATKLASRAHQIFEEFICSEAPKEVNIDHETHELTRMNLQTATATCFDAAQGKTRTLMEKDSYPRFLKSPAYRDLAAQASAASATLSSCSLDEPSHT
# Target sequence (P09471 whole entry, looked up): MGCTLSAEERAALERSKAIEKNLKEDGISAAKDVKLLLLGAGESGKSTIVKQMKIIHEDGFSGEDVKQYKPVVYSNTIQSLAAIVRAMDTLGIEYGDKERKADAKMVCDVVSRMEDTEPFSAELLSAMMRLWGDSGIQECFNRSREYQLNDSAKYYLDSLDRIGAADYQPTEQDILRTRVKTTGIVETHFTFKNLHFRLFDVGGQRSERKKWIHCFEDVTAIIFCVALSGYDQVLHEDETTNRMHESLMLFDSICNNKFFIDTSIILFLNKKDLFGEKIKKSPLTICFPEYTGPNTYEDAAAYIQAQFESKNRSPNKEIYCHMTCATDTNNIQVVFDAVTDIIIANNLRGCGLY
# RGS7-Gao reg = RGS7-Galphao binding modulators, primary screen, biochemical, multiplexed bead flow cytometry; Guanine nucleotide-binding protein G(o) subunit alpha (Homo sapiens), P09471; actives lie on both sides; binding response (% of control), % at 10 µM; hit rate 0.35% among 220,000; AID 1439, 2008; in the data active means binding response below about 49% or above about 150%; inconclusive means no clear call, values can overlap the other calls; inactive means in between;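 further: fluorescent Galphao held in activated GDP-AlF4 state binding bead-coupled RGS7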
# Target sequence (P09471 whole entry, looked up): as above
# RGS8-Gao = RGS8-Galphao binding modulators, primary screen, biochemical, multiplexed bead flow cytometry. response (percent of control binding), % at 10 µM. actives lie on both sides. hit rate 0.34% among 220,000; in the data active means response below about 60% or above about 140%; inactive means in between;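 further: Galphao activated as the GDP aluminium fluoride complex binding bead-coupled RGS8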
# RGS4-Gao reg = modulators of RGS4 binding to Galphao, primary screen, biochemical, multiplexed bead flow cytometry | Guanine nucleotide-binding protein G(o) subunit alpha (Homo sapiens), P09471 | actives lie on both sides | binding response (% of control), % at 10 µM | hit rate 0.33% among 220,000 | AID 1415, 2008; in the data active means binding response below about 49% or above about 150%; inactive means in between;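 further: fluorescent Galphao activated with aluminum fluoride binding bead-coupled RGS4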
# RGS4-Gao HTS = modulators of RGS–Galpha-o binding, primary screen, biochemical, multiplexed beads, flow cytometry, RGS4/7/8/16/19; hit rate 99% among 1,600; shares compounds with RGS16-Gao; RGS4–Galpha-o binding response, % at 10 µM; multiplexed bead flow cytometry; AID 1504, 2009;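 further: fluorescently labeled Galpha-o bound to GDP with aluminium fluoride binding biotinylated RGS beads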
# Avidin counter = disruption of biotin probe capture by avidin, counter-screen for RGS protein interaction modulators, biochemical, flow cytometry, bead-based | streptavidin beads, fluorescein-biotin binding | shares compounds with RGS16-Gao | 1,700 tested, under 10 active | AID 1783, 2009 | inhibition, % at 10 µM;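 active means inhibition above 50%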;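 further: median green fluorescence of gated singlet beads compared with DMSO control wells; 0% = DMSO wells and 100% = complete loss of bead fluorescence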
# RGS8-Gao single = RGS8-Galphao binding modulators, confirmation, biochemical, multiplexed bead flow cytometry, single concentration | binding response (% of control), % at 10 µM | hit rate 3% among 1,700 | bead-based flow cytometry RGS8-Galphao binding, fluorescence; actives lie on both sides | AID 1836, 2009 | shares compounds with RGS16-Gao; in the data active means binding response below about 72% or above about 130%; inactive means in between;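 further: Galphao activated as GDP AlF4 complex before binding bead RGS8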
# RGS7-Gao confirm = RGS7-Galphao binding modulators, confirmation, biochemical, multiplexed bead flow cytometry, single concentration; shares compounds with RGS16-Gao; bead-based flow cytometry RGS7-Galphao binding; actives lie on both sides; response (percent of control binding), % at 10 µM; hit rate 7.8% among 1,700; AID 1837, 2009; in the data active means response below about 75% or above about 130%; inactive means in between;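 further: fluorescent Galphao activated with GDP and aluminum fluoride binding bead-coupled RGS7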
# RGS16-Gao single = modulators of RGS16-Galphao protein binding, confirmation, biochemical, single concentration, multiplexed bead flow cytometry; response (% of control binding), % at 10 µM; shares compounds with RGS16-Gao; bead-based flow cytometry; actives lie on both sides; hit rate 4% among 1,700; in the data active means response below about 74% or above about 130%; inactive means in between;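 further: Galphao activated as the GDP aluminium fluoride complex binding bead-coupled RGS16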
# RGS4-Gao single = modulators of RGS4-Galphao protein binding, confirmation, biochemical, single concentration, multiplexed bead flow cytometry | shares compounds with RGS16-Gao | actives lie on both sides | binding response (% of control), % at 10 µM | hit rate 4% among 1,700 | AID 1840, 2009; in the data active means binding response below about 74% or above about 130%; inactive means in between
# RGS19-Gao single = regulators of RGS19-Galphao binding, confirmation, biochemical, single point, multiplexed bead flow cytometry. bead-based flow cytometry RGS19-Galphao binding; actives lie on both sides. response (percent of control binding), % at 10 µM. shares compounds with RGS16-Gao. AID 1841, 2009. hit rate 5% among 1,700; in the data active means response below about 50% or above about 160%; inactive means in between;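 further: 100% = no compound control and 0% = blank background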
# Starred values were filed as active, the others as inactive; ? = inconclusive; / = no result given; [ ] = dose if it differs, or a comment. Shown are actives, neighbours in structure and some others; about 1.2% of the full set was active somewhere. Unless noted, how the calls were made is not given here.
SMILES,Avidin bead fluor,GSH fluor,RGS16-Gao,RGS7-Gao reg,RGS8-Gao,RGS4-Gao reg,RGS4-Gao HTS,Avidin counter,RGS8-Gao single,RGS7-Gao confirm,RGS16-Gao single,RGS4-Gao single,RGS19-Gao single
CCn1nc(NC(=O)C2CCCO2)c2cc3cccc(C)c3nc21 (configuration not stated),12,/,98,?,97,100,/,/,/,/,/,/,/
Oc1ccc(N=Cc2ccc(O)c(O)c2)cc1,2,6,0,49*,61,59,59*,-3,89,86,88,89,81
COc1ccc(N2CCN(c3nc4ccccc4n3CC(=O)c3ccccc3)CC2)cc1,76*,35,103,165*[activator],99,108,108*,0,105,104,107,104,109
CCOP(=O)(Nc1ccc2oc(=O)c3ccccc3c2c1)OCC,12,/,100,?,103,102,/,/,/,/,/,/,/
CCSC(C)CC1CC(=O)CC(=O)C1 (configuration not stated),/,41,/,/,/,/,/,3,96,101,98,100,88
S=c1[nH]nc(COc2ccccc2)n1Cc1ccccc1,2,9,3.7*,82,50*,80,80*,0,82,80,76,82,72
CC1CN(C(NC(=O)c2ccccc2)C(Cl)(Cl)Cl)CC(C)O1 (configuration not stated),4,11,104,142,120,150*[activator],/,-1,105,107,106,105,96
Cc1ccc(CC(=O)O/N=C(\N)Cc2ccc([N+](=O)[O-])cc2)cc1,9,7,17*,88,78,92,92*,/,/,/,/,/,/
CCN(CC(=O)Nc1ccc2c(c1)OCCO2)c1ccc(S(=O)(=O)N2CCOCC2)cn1,2,5,-83*,84,90,80,80*,1,102,103,99,102,112
O=C(Nc1ccccc1SCC1CSc2nc3ccccc3c(=O)n21)c1ccccc1Cl (configuration not stated),/,17,/,/,/,/,/,2,100,75*,87,87,51
COc1ccc(C(=O)Nc2cccc(C(=O)NCc3ccco3)c2)cc1,8,9,98,97,103,101,/,/,/,/,/,/,/
CCN(CC)S(=O)(=O)c1ccc2c(c1)nc(CCC(=O)Nc1ccc3c(c1)OCO3)n2CC,1,25,20*,88,71,82,82*,-1,100,87,98,92,102
Cc1nnc(NC(=O)CSc2nnc(CCc3nc4ccccc4[nH]3)n2C)s1,8,5,102,97,104,103,/,/,/,/,/,/,/
COc1ccc(Br)cc1/C=N/Nc1cccc(C(=O)O)c1,78*,12,98,172*[activator],99,112,112*,1,96,64*,81,79,67
CC1CCCC(C)N1S(=O)(=O)c1ccc(S(=O)(=O)NCc2ccccc2)cc1 (configuration not stated),3,22,22*,92,71,90,90*,1,96,103,99,99,110
CCOC(=O)C1CCN(c2nc3ccccc3n2CC(=O)c2ccccc2)CC1,22,10,101,98,104,99,/,/,/,/,/,/,/
CCOC(=O)C1=C(C)N=C2SC(CC)C(=O)N2C1c1cccc(F)c1 (configuration not stated),/,19,/,/,/,/,/,-2,98,93,99,99,98
Cc1ccc(O)c(CCc2ccc(O)cc2)n1,10,11,106,101,106,105,/,/,/,/,/,/,/
COc1ccc(NS(=O)(=O)c2ccc(OCC(=O)N3CCOCC3)cc2)cc1,0,26,12*,16*,13*,21*,/,0,100,77,91,82,89
COc1ccccc1N(C)S(=O)(=O)c1ccc(C(=O)NC(C)c2ccccc2)cc1 (configuration not stated),8,/,98,?,100,102,/,/,/,/,/,/,/
COc1ccc(Nc2cc(Cl)nc(N)n2)cc1OC,24,10,107,103,106,102,/,/,/,/,/,/,/
O=c1c2ccccc2sn1-c1cc(S(=O)(=O)N2CCOCC2)ccc1N1CCCC1,-1,24,-21*,100,41*,86,86*,-1,38*,90,10*,78,4.4*
COc1cccc(CC2(CO)CCCN(Cc3c(C)cc(C)cc3-n3cccn3)C2)c1 (configuration not stated),2,10,100,98,100,96,/,/,/,/,/,/,/
O=C(N/N=C\c1ccc(Cl)s1)c1ccc(Cn2cccn2)o1,2,7,99,98,100,96,/,/,/,/,/,/,/
